Laboratory results published in PubChem BioAssay AID1159580 (chemical genetic matrix, 2015).
Values joined by “and” are separate entries in the source; they are usually repeats but may differ in a detail not shown here. Identical values can stand only once. Hit rate of the full screen: of about 5,500 compounds, about 2,000 (36%) were called active. Not shown: some 18% with an inconclusive outcome. Cut-off read from the data, not from the text of the source: active = normalized growth mostly below about 0.91 (no sharp cut-off); inconclusive = no clear call, values can overlap the other calls; inactive = mostly above about 0.92. Some of the results follow.

Assay: chemical genetic growth profiling, strain panel (AID 1159580);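 note: tested at 20 µM; growth read once vehicle control cultures reached saturation at 30 °C; 1 = growth at the plate median or of vehicle wells; lower values mean less growth of the strain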
Conditions: S. cerevisiae deletion strains, growth OD

Measured: normalized growth

C/C=C1\[C@H]2C=C(C)C[C@]1(N)c1ccc(=O)[nH]c1C2
inactive: locus YAL013W, strain DEP1, stronger effect = lower value 1.01 | locus YAL021C, strain ccr4, stronger effect = lower value 1 | locus YAL026C, strain drs2, stronger effect = lower value 1.03 | locus YAL030W, strain snc1, stronger effect = lower value 1.02 | locus YBL061C, strain skt5, stronger effect = lower value 1.01 | locus YBR009C, strain hhf1, stronger effect = lower value 1.03 | locus YBR021W, strain FUR4, stronger effect = lower value 1.01 | locus YBR023C, strain chs3, stronger effect = lower value 1.02 | locus YBR171W, strain sec66, stronger effect = lower value 1.03 | locus YBR229C, strain ROT2, stronger effect = lower value 1.01 | locus YBR231C, strain swc5, stronger effect = lower value 1.02 | locus YBR279W, strain paf1, stronger effect = lower value 1.02 | locus YCL011C, strain gbp2, stronger effect = lower value 1.02 | locus YCL016C, strain dcc1, stronger effect = lower value 1.01 | locus YCL029C, strain bik1, stronger effect = lower value 1.02 | locus YCL061C, strain MRC1, stronger effect = lower value 1.02 | locus YCL069W, strain vba3, stronger effect = lower value 1.02 | locus YCR088W, strain abp1, stronger effect = lower value 1.02 | locus YDL005C, strain med2, stronger effect = lower value 1.04 | locus YDL035C, strain GPR1, stronger effect = lower value 1.01 | locus YDL040C, strain nat1, stronger effect = lower value 1.01 | locus YDL074C, strain BRE1, stronger effect = lower value 1.01 | locus YDL101C, strain DUN1, stronger effect = lower value 1.01 | locus YDL134C, strain PPH21, stronger effect = lower value 1.01 | locus YDL185W, strain tfp1, stronger effect = lower value 1.02 | locus YDL192W, strain arf1, stronger effect = lower value 1.02 | locus YDR001C, strain nth1, stronger effect = lower value 1.01 | locus YDR069C, strain doa4, stronger effect = lower value 1.03 | locus YDR101C, strain arx1, stronger effect = lower value 1 | locus YDR137W, strain rgp1, stronger effect = lower value 1.01 | locus YDR150W, strain NUM1, stronger effect = lower value 1.02 | locus YDR159W, strain sac3, stronger effect = lower value 1.03 | locus YDR162C, strain NBP2, stronger effect = lower value 1.02 | locus YDR195W, strain ref2 0.989 | locus YDR297W, strain sur2, stronger effect = lower value 1.01 | locus YDR318W, strain mcm21, stronger effect = lower value 1.02 | locus YDR334W, strain swr1, stronger effect = lower value 1.03 | locus YDR335W, strain msn5, stronger effect = lower value 1.02 | locus YDR388W, stronger effect = lower value 1.01 | locus YDR392W, strain spt3, stronger effect = lower value 0.966 | locus YDR502C, strain sam2, stronger effect = lower value 1.01 | locus YEL003W, strain gim4, stronger effect = lower value 1.03 | locus YEL037C, strain rad23, stronger effect = lower value 1.02 | locus YEL061C, strain CIN8 (second series), stronger effect = lower value 1.03 | locus YEL061C, strain CIN8, stronger effect = lower value 1.01 | locus YER015W, strain faa2, stronger effect = lower value 1.02 | locus YER016W, strain bim1, stronger effect = lower value 1.03 | locus YER110C, stronger effect = lower value 1.01 | locus YER111C, strain swi4, stronger effect = lower value 1.03 | locus YER155C, strain BEM2 (second series), stronger effect = lower value 1.04 | locus YER155C, strain BEM2, stronger effect = lower value 1 | locus YER167W, strain BCK2, stronger effect = lower value 1.02 | locus YFR010W, strain ubp6, stronger effect = lower value 1.03 | locus YGL078C, strain dbp3, stronger effect = lower value 1.01 | locus YGL086W, strain mad1, stronger effect = lower value 1.01 | locus YGL167C, strain pmr1, stronger effect = lower value 1.02 | locus YGL173C, strain kem1, stronger effect = lower value 1.04 | locus YGL227W, strain vid30, stronger effect = lower value 1.03 | locus YGL240W, strain doc1, stronger effect = lower value 1.04 | locus YGL248W, strain PDE1, stronger effect = lower value 1.01 | locus YGL253W, strain hxk2, stronger effect = lower value 1.02 | locus YGR078C, strain PAC10, stronger effect = lower value 1.01 | locus YGR135W, strain pre9, stronger effect = lower value 1 | locus YGR229C, strain SMI1, stronger effect = lower value 1.01 | locus YGR252W, strain gcn5, stronger effect = lower value 1.01 | locus YHR013C, strain ard1, stronger effect = lower value 1.02 | locus YHR027C, strain rpn1, stronger effect = lower value 1.03 | locus YHR030C, strain SLT2, stronger effect = lower value 1 and 1.02 | locus YHR079C, strain IRE1 (second series), stronger effect = lower value 1.01 | locus YHR079C, strain IRE1, stronger effect = lower value 1.01 | locus YHR094C, strain hxt1, stronger effect = lower value 1.01 | locus YHR129C, strain ARP1, stronger effect = lower value 1 | locus YHR142W, strain chs7, stronger effect = lower value 0.992 | locus YHR200W, strain rpn10, stronger effect = lower value 1.02 | locus YIL066C, strain RNR3, stronger effect = lower value 1.02 | locus YIL073C, strain SPO22, stronger effect = lower value 1.08 | locus YIL125W, strain kgd1, stronger effect = lower value 1.02 | locus YIR030C, strain dcg1, stronger effect = lower value 1.01 | locus YJL092W, strain hpr5, stronger effect = lower value 1.03 | locus YJL095W, strain BCK1 (second series), stronger effect = lower value 1.01 | locus YJL095W, strain BCK1, stronger effect = lower value 0.989 and 0.995 | locus YJL115W, strain asf1, stronger effect = lower value 1.02 | locus YJL129C, strain trk1, stronger effect = lower value 1.02 | locus YJL134W, strain LCB3, stronger effect = lower value 1.01 | locus YJL154C, strain vps35, stronger effect = lower value 1.02 | locus YJL164C, strain tpk1, stronger effect = lower value 1.01 | locus YJL166W, strain qcr8, stronger effect = lower value 1.02 | locus YJL168C, strain set2, stronger effect = lower value 1.01 | locus YJL187C, strain SWE1 (second series), stronger effect = lower value 1 | locus YJL187C, strain SWE1, stronger effect = lower value 1.02 | locus YJR043C, strain POL32, stronger effect = lower value 1.01 | locus YJR066W, strain TOR1, stronger effect = lower value 0.96
